# An excerpt weighted towards active compounds, which were near 4.2% of everything screened.
# AHR activator: activates the human aryl hydrocarbon receptor; AID 2796; AHR-responsive luciferase reporter cells, luminescence; activation, % at 5 µM; P35869; 320,000 compounds, 2.5% hits; in the data active = activation above about 47%;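 also: 0% = vehicle wells and 100% = reference agonist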
# Target sequence (P35869 whole entry, looked up): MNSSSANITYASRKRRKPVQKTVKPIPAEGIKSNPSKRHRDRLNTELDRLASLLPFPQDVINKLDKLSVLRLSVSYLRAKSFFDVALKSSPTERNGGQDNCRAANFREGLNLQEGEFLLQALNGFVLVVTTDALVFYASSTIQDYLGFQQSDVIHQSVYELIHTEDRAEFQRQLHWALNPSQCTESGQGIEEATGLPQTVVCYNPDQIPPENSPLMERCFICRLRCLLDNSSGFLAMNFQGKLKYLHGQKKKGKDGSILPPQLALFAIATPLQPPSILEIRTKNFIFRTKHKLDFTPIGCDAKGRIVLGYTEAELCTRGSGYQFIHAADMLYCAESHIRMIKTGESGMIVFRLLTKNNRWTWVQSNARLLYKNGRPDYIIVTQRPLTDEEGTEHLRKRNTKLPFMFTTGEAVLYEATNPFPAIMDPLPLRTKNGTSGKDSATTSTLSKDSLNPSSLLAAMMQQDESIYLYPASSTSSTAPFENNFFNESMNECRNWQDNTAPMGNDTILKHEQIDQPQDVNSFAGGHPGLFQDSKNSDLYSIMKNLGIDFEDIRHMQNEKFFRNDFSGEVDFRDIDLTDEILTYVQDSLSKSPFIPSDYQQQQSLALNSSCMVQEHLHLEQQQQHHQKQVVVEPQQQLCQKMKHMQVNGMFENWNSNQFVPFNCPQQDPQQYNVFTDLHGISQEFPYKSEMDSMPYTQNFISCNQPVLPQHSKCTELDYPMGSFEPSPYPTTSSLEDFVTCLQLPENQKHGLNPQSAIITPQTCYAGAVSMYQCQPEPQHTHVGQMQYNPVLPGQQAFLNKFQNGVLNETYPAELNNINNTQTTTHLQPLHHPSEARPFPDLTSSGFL
# MITF act: MITF TRPM1 promoter activation in melanoma cells; SK-MEL-5 TRPM1-promoter luciferase, 24 h; % of positive control, neutral wells = 0; activation, % at 12.5 µM; AID 588334; 300,000 compounds, 0.75% hits;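 active = mean activation of at least 80% with every replicate also reaching 80%; inconclusive = mean reaches 80% but some replicate falls short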;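 also: 0% = neutral control wells and 100% = parthenolide positive control wells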
# FXN GAA850 act: increases GAA850 frataxin promoter reporter activity | HEK293 lucGAA850 FXN promoter luciferase reporter, 24 h; percent of 10 µM SAHA response | activation, % at 6 µM | 360,000 compounds, 0.56% hits;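 active = activation above the average of all compounds screened plus 3 SD, cutoff fixed separately per campaign, cut at about 7.5% in these data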;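 also: 0% = DMSO wells and 100% = 10 µM SAHA wells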
# Wnt act: activators of Wnt/beta-catenin signaling; activation, % at 9.35 µM; AID 743398; 300,000 compounds, 1.2% hits; Wnt/beta-catenin reporter cell assay, activator, plate reader; in the data active = activation above about 30%, passing the limit was not always enough; inconclusive = no clear call, values can overlap the other calls;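 also: 0% = neutral control wells and 100% = positive control wells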
# esBAF inh: inhibitors of esBAF chromatin remodeling in mouse ES cells. Bmi1-luciferase knock-in reporter, 24 h; 100% = twice the neutral-well signal. reporter increase, % at 12.5 µM. 350,000 compounds, 2% hits. AID 602393; in the data active = activation above about 40%; inconclusive = no clear call, values can overlap the other calls;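 also: 0% = median of the plate's neutral control wells and 100% = double that signal; a rise in the Bmi1 reporter signal indicates esBAF inhibition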
# Starred values were filed as active, the others as inactive; ? = inconclusive; . = no result given.
SMILES,AHR activator,MITF act,FXN GAA850 act,Wnt act,esBAF inh
CNC(=O)c1ccc(NC(=O)c2ccc3c(=O)n4c(nc3c2)CCC4)cc1,0,-3,0,-20,-3
CCOc1ccccc1N=Nc1c(C)[nH]n(C(N)=S)c1=O,65*,3,7,1,-13
Cn1c(NCc2ccccc2Cl)nc2ccccc21,77*,71,4,28,?
CC(c1nccs1)N(C)C(=O)CCc1nnc(-c2ccc(-c3ccccc3)cc2)o1 (configuration not stated),-5,-3,-6,8,.
Cc1ccsc1CNc1ncnc2ccc(-c3c(C)noc3C)cc12,56*,-41,1,5,-28
COc1ccc2c(c1)C1=NN(/C(C)=C\C(C)=O)C(c3ccccc3)C1CC2 (configuration not stated),84*,19,2,.,48*
O=C1/C(=C\c2ccc3c(c2)OCO3)CCC/C1=C/c1ccc2c(c1)OCO2,48*,1,1,.,.
CCCCC(=O)c1c(O)c2ccccc2oc1=O,6,-6,-1,.,59*
O=C(Nc1ccccc1)OCCOc1ccccc1Br,.,.,4,22,45*
COc1ccc(-c2cnc3c(c2)C(=O)N([C@@H](C)CO)C[C@@H](C)[C@@H](CN(C)C(=O)C2CCC2)O3)cc1,.,.,.,.,2
COc1cccc(NC(=O)c2csc3c2CCCC3)c1,15,95*,4,46*,69*
c1cc2cc(-c3c(-c4ccc5c(c4)OCO5)noc3-c3ccsc3)ccc2[nH]1,49*,42,1,33*,55*
Cc1cc(NC(=O)CSc2nnnn2-c2ccccc2)no1,3,3,3,-9,.
Clc1cccc(N/N=C(\Cc2nc3ccccc3[nH]2)c2ccccc2)c1,64*,5,4,.,.
C[C@H]1CN([C@@H](C)CO)S(=O)(=O)c2ccc(C#CC3CCCC3)cc2O[C@H]1CN(C)Cc1ccccc1C(=O)O,.,.,.,.,5
C[C@@H]1CCCCO[C@@H](CN(C)Cc2ccc(C(=O)O)cc2)[C@H](C)CN([C@H](C)CO)C(=O)c2cc(NS(=O)(=O)c3ccc(Cl)cc3)ccc2O1,.,.,.,.,3
CNc1ncnc2c1ncn2[C@@H]1O[C@H](CO)[C@@H](O)[C@H]1O,60*,6,-2,-1,-8
COc1ccccc1NC(=O)N1CC[C@@H]2[C@@H](CO)N(C)c3ccc(-c4ccc(F)cc4)cc3[C@@H]21,.,.,.,.,-5
CCCCc1nnc(NC(=O)c2oc3ccc(OC)cc3c2C)s1,-7,55,-1,8,28
COCCN(C(=O)Cc1cccs1)c1nnc(-c2ccncc2)s1,1,.,2,0,5
CN(C)C(=O)[C@@H]1[C@@H](CO)[C@@H]2Cn3c(ccc(-c4ccccc4)c3=O)[C@@H]2N1C(=O)c1ccccn1,.,.,.,.,5
COCC(=O)OCc1cc2cccc(C)c2[nH]c1=O,5,3,1,42*,.
CC(C)CNC(=S)N(Cc1ccco1)Cc1cc2cc3c(cc2[nH]c1=O)OCCO3,54*,-5,-1,.,.
Cc1cc(C)c(O)c(-c2cc(C(=O)Nc3cccnc3)[nH]n2)c1,-2,35,3,22,.
O=[N+]([O-])c1ccc(O)c(/C=N/Nc2ccccc2Cl)c1,41,35,4,?,47*
SMILES,AHR activator,MITF act,FXN GAA850 act,Wnt act,esBAF inh
O=C(NC(=S)Nc1ccc2c(c1)OCO2)c1ccc(Cl)cc1,53*,62,4,.,.
COc1ccc(-c2nnc(Nc3nc4c(OC)cccc4s3)o2)cc1,75*,-2,4,.,6
COc1cc([N+](=O)[O-])ccc1NC(=O)c1cccc(NC(=O)C(C)C)c1,47*,13,3,0,5
C[C@@H]1CCCCO[C@H](CN(C)Cc2ccc(Cl)c(Cl)c2)[C@H](C)CN([C@@H](C)CO)C(=O)c2cc(NS(=O)(=O)c3ccc(Cl)cc3)ccc2O1,.,.,.,.,-1
O=C(Cc1cccs1)NCc1cc(Cl)cc(Cl)c1,4,47,3,12,?
Cc1cccc(C(=O)O/N=C(\N)c2ccc(Br)cc2)c1,42,21,0,.,.
COc1ccc(-c2nc3c4ccccc4ccn3c2CC2CCCCC2)cc1OC,.,.,.,6,1
CCOC(=O)N1CCC2(CC1)C(C#N)=C(N)Oc1n[nH]c(CSc3ccc(C)cc3)c12,6,.,-10,70*,-3
Cc1ccc(-c2cc(C(=O)N3CCN(c4ccc(O)cc4)CC3)c3ccccc3n2)cc1,23,40,2,-2,25
COc1ccccc1NC(=S)N(Cc1ccco1)Cc1cc2cccc(C)c2[nH]c1=O,48*,3,-1,.,.
Cc1cc2nc(-c3ccc(SCC(=O)Nc4nccs4)nc3)[nH]c2cc1C,.,-71,1,.,.
C[C@@H](NC(=O)C[C@H]1CC[C@H](NC(=O)Cc2ccccn2)[C@@H](CO)O1)c1ccccc1,.,.,.,.,3
N#Cc1cc2c(nc1SCc1ccccc1)CCCC2=O,-2,3,5,49*,9
Cc1ccc(N2C(=NC(=O)c3ccccc3)SC3CS(=O)(=O)CC32)cc1 (configuration not stated),0,1,2,0,.
N#Cc1c(-c2ccc(F)cc2)cc(-c2cccnc2)nc1N,55*,-4,2,-2,.
CCCCN=C(C)c1c(O)c2ccccc2oc1=O,7,.,3,-1,42*
Cc1cnc(NC(=O)c2cccs2)s1,35,30,5,19,6
COc1cccc(-c2cn(CC[C@H]3CC[C@H](NC(=O)CN(C)C)[C@@H](CO)O3)nn2)c1,.,.,.,.,-8
CCOC(=O)NC(=S)Nc1cccc(C)n1,.,.,-1,.,-8
c1ccc(N2CCN(c3nc4ccccc4n4nnnc34)CC2)cc1,73*,19,-1,7,12
Cc1ccc2nc(SCC(=O)NCC3CCCO3)c(C#N)cc2c1 (configuration not stated),5,23,4,.,8
Nc1nc(-c2cc3ccccc3o2)cs1,8,102*,7,56*,?
O=S(=O)(c1ccccc1)N1CC[C@@H]2[C@H](CO)Nc3ccc(Br)cc3[C@@H]21,.,.,.,.,0
Cc1ccc(S(=O)(=O)NCC[C@@H]2CC[C@H](NC(=O)NC(C)C)[C@@H](CO)O2)cc1,.,.,.,.,-3
CCCOc1ccc(-c2nc(N3CCN(CC)CC3)c3ccccc3n2)cc1,2,22,1,0,-13
C=CCc1cccc(CNc2ccc(Br)cc2)c1O,71*,12,3,3,.
CC(=O)c1c(C)[nH]c(C(=O)COC(=O)C2CC2)c1C,-1,14,2,2,5
Cc1cccc(NC(=O)c2ccc(COc3ccccc3)o2)n1,6,28,-1,3,.
NNC(=O)c1ccc(COc2ccc(Br)cc2)o1,78*,0,1,3,4

# Compound activity deposited in PubChem BioAssay by several laboratories.
